Assay outcomes as filed in PubChem.
The list is not random: actives were taken first. Their share in the collection is about 13%.
AID923 – qHTS Assay for Allosteric/Competitive Inhibitors of Caspase-1: Spectroscopic Profiling in AFC Spectral Region; compound fluorescence, AFC spectral region (405/520 nm); Potency, µM (titrated, usually from 57.5 µM), inactives show at the top dose fluorescence increase, actives largely listed as activators; 75,000 tested, 1.1% active; AID 923, 2007; further: potency means the concentration at half of the fitted maximal effect; 0% is about no effect
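Baseline compound fluorescence (AFC region, 405 nm ex/520 nm em) taken from the intercept of kinetic reads with 50 nM caspase-1 and 5 uM Ac-WEHD-AFC; normalized to an on-plate AFC standard curve; compounds titrated up to 57 uM.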
HSD17B inhib – inhibitors of human HSD17B10 dehydrogenase | Q99714 | recombinant HSD17B10, NADH fluorescence kinetic | Potency, µM (doses to about 57.1 µM), inactives show top-dose activity change, negative = inhibition, usual class: inhibitors | 75,000 tested, 7.6% active | AID 893;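 further: the protocol describes HADH2 (HSD17B10) and not the HSD17B4 of the title; potency means the concentration at half of the fitted maximal effect; on the % scale 0 is the no-effect control and ±100 the full control effect; nearly all actives have a fitted effect of over 70% in size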
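20 nM HADH2, pH 9.0 Tris/Tween; cpd preinc 15 min RT; start w/ 1 mM NAD+ + 90 uM b-hydroxybutyryl-CoA; kinetic fluor ex360/em450 q30s x 4 min; delta last-first.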
4-MU autofl – compound fluoresces in the 4-MU spectral region | 59,000 tested, 11% active | max dye-equivalent concentration, M | compound autofluorescence, 340/450 nm, 4-MU equivalents; stronger effect = higher value; in the data active means max dye-equivalent concentration above about 10 nM; inconclusive means mostly about 1.1 nM to 9.6 nM
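Compounds in 100 mM Tris, pH 8.0, incubated 15 min at room temperature, then fluorescence read at 340 nm excitation/450 nm emission. Signal converted to 4-MU dye-equivalent concentration using an on-plate six-point 4-MU standard curve.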
GBA activity – modulators of human glucocerebrosidase; purified enzyme, resorufin glucoside fluorescence (screen aimed at inhibitors), 20 min; Potency, µM; 48,000 tested, 1.1% active; AID 360; in the data active means potency below about 15 µM; inconclusive means mostly about 16 µM to 33 µM;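 further: potency means the concentration at half of the fitted maximal effect; the screen sought inhibitors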
Target sequence (P04062 whole entry, looked up): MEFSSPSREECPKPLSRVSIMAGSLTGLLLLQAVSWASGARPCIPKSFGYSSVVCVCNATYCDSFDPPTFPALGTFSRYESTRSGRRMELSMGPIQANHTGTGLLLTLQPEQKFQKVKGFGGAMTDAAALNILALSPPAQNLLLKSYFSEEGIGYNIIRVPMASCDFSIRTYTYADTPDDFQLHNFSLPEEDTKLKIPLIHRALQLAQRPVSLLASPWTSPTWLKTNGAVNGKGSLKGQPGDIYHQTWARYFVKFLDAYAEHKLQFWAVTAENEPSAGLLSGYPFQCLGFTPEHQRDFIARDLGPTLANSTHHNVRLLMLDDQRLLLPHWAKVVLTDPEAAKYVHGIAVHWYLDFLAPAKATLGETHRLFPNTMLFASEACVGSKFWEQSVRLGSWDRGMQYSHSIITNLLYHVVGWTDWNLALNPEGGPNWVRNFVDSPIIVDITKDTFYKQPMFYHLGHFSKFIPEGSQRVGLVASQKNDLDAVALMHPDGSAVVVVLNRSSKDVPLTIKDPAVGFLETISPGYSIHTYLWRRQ
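Wild-type enzyme at 0.2 nM final in 50mM citric acid/KH2PO4, 10mM sodium taurocholate, 0.01% tween-20, pH 5.9, with resorufin beta-D-glucopyranoside at 30 uM final. Compounds titrated, 20 min at RT, red fluorescence read; AC50 from titration.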
A350 autofl – A350 region autofluorescence. Compound autofluorescence, 340/450 nm, Alexa 350 dye-equivalents; stronger effect = higher value. max dye-equivalent concentration, M. 59,000 tested, 11% active. AID 590; in the data active means max dye-equivalent concentration above about 10 nM; inconclusive means mostly about 1.1 nM to 9.6 nM
HADH2 inhib – inhibitors of human HADH2 dehydrogenase; Potency, µM (series often up to 57.1 µM), without a hit: top-dose activity change, negative = inhibition, most hits filed as inhibitors; AID 886; recombinant HADH2, NADH fluorescence, beta-hydroxybutyryl-CoA; 73,000 tested, 3.4% active; further: potency means the concentration at half of the fitted maximal effect; on the % scale 0 is the no-effect control and ±100 the full control effect; nearly all actives have a fitted effect of over 60% in size
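NADH fluorescence (ex 360/em 450 nm) read every 30 s for 4 min; activity taken as last-minus-first time point difference. Enzyme 20 nM, NAD+ 1 mM, beta-hydroxybutyryl-CoA 90 uM, pH 9.0 Tris buffer.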
An asterisk follows results filed as active; i = inactive; ? = inconclusive; . = no result given; ! = not active in a repeat; [ ] = another dose, or the depositor's remark. Unless noted, the call rests on the fitted dose curve; in most records, active means well fitted curve in the direction sought with a large enough effect; inconclusive means small, poorly fitted or top-dose-only effect, or another doubt; inactive means no such curve, though single readings can be large; an effect the other way counts as inactive or inconclusive.

SMILES	AID923	HSD17B inhib	4-MU autofl	GBA activity	A350 autofl	HADH2 inhib
COc1ccc(CNC(=O)CN(CC2CCCO2)C(=O)CNS(=O)(=O)c2ccccc2)cc1 (stereo not drawn)	1%	7%	i	>77	i	4%
O=C1CC(c2ccco2)CC2=C1C(c1ccccc1)n1nc(C(F)(F)F)nc1N2 (stereo not drawn)	4%	32µM*	6.5e-07M*	.	5.6e-07M*	?
CCCCc1cc2c(c(NC(C)=O)n1)c(=O)oc1ccccc12	0%	-10%	.	.	.	8%
CC[C@@H](CO)Nc1nc(NCc2ccccc2)c2ncn(C(C)C)c2n1	-3%	-3%	i	.	i	17%
CCOC(=O)c1[nH]c2ccc(OCC)cc2c1NC(=O)CN1CCN(c2ccccn2)CC1	-1%	25µM*	4.1e-08M*	>77	5.7e-08M*	?
CC(C)=N[C@H](C(=O)O)C(C)(C)S	2%[11.5 µM]	0%[11.4 µM]	?	.	?	-10%[11.4 µM]
CCCn1c(C)nc2c(c1=O)c1nc3ccccc3nc1n2-c1ccc2c(c1)OCCO2	4%	?	1.4e-08M*	>77	1.5e-08M*	-2%
Cc1ccc2cc(CN(CCN3CCCC3)C(=O)Nc3ccc(F)cc3)c(=O)[nH]c2c1C	1%	5%	i	.	i	31%
CC(=O)Nc1ccc2c(c1)C(=O)N(C1CCCCC1)C2=O	1%	4µM*	2.2e-07M*	>77	1.8e-07M*	?
CC1CCC2C(=O)N3C(CCC(C)[C@H]3c3cccc(N4CCCC4=O)c3)C(=O)N2C1c1cccc(N2CCCC2=O)c1 (stereo partly drawn)	-2%[11.5 µM]	-1%[11.4 µM]	.	.	.	7%[11.4 µM]
Cn1c(Sc2ccc(-c3cccnc3)n2C)ccc1-c1cccnc1	-2%[11.5 µM]	-16%[11.4 µM]	i	.	i	?
CCc1ccc2[nH]c(=O)c(CN(CCCN3CCOCC3)C(=O)Nc3ccc(F)cc3)cc2c1	-1%	25µM*	1.1e-08M*	>77	1e-08M*	-3%
CCCc1nc2oc(C(=O)OCC)c(N)c2c2c1COC(C)(C)C2	4%	25µM*	4e-07M*	>77	5.5e-07M*	95%
O=C(Nc1ccc(F)cc1)N(CCCN1CCOCC1)Cc1cc2cc3c(cc2[nH]c1=O)OCO3	0%	32µM*	2.7e-07M*	.	2.1e-07M*	?
O=C(CN1CCN(c2ccccn2)CC1)Nc1ccc2ccccc2c1	-1%	8%	i	>77	i	-6%
O=c1n(-c2ccccc2)c(=O)n2n1CC[C@H]1/C(=N\OC[C@@H](O)COCc3ccco3)[C@H]3O[C@@H]3[C@@H](O)[C@@H]12	-1%[11.5 µM]	0%[11.4 µM]	.	.	.	8%[11.4 µM]
COc1ccc(C)cc1-n1nnnc1SCc1cc(=O)n2cc(C)ccc2n1	-2%	?	1.7e-08M*	>77	3e-08M*	153%
COc1cc2ccccc2cc1C(=O)Nc1ccccc1N1CCN(S(C)(=O)=O)CC1	1%	25µM*	1.3e-08M*	>77	?	?
O=C(NC1CCCC1)c1ccc(COCC(F)(F)C(F)F)o1	0%	0%	i	>77	i	6%
CC(C)=CCl	0%	6%	.	.	.	6%
COc1cc(C(C)=O)ccc1OCC(O)CNCC1(N2CCCCC2)CCCCC1 (stereo not drawn)	-2%	2%	i	.	i	4%
O=C(CC1CCS(=O)(=O)C1)Nc1ccc[nH]c1=O (stereo not drawn)	5%	25µM*	2.4e-07M*	>77	2e-07M*	-11%
C=C(C)C(O)/C=C/c1ccc(OC)cc1 (stereo not drawn)	-4%[11.5 µM]	-7%[11.4 µM]	.	.	.	-1%[11.4 µM]
CCc1cccc2c(-c3ccccc3)c3c(nc12)OCC3	0%	32µM*	.	.	.	7%
CCC(CC)C(=O)Nc1nnc(-c2cccs2)s1	-1%	3.2µM*	2.3e-08M*	?	2.2e-08M*	25µM*
SMILES	AID923	HSD17B inhib	4-MU autofl	GBA activity	A350 autofl	HADH2 inhib
c1ccc2nc(N3CCOCC3)c(N3CCOCC3)nc2c1	1%	1%	i	>77	i	-1%
O=C(CC1NC(=O)NC1=O)Nc1cccc2ccccc12 (stereo not drawn)	17%	-2%	2.9e-08M*	>77	2.5e-08M*	9%
COc1cc2ccccc2cc1C(=O)N1CCN(C)CC1	0%	-23%	i	>77	i	-19%
c1ccc2oc(C3=NCCN3)cc2c1	0%	32µM*	.	.	.	2%
CCC(C)n1cnc2c(c1=O)c1nc3ccccc3nc1n2-c1ccc2c(c1)OCCO2 (stereo not drawn)	5%	-3%	2.9e-08M*	i	4.9e-08M*	11%
C/C(Cl)=C/Cn1c(NCCCn2ccnc2)nc2c1c(=O)[nH]c(=O)n2C	-2%	24%	i	>77	i	-8%
COc1ccccc1COCC(O)CNCC1(N2CCCCC2)CCCCC1 (stereo not drawn)	0%	11%	?	>77	1.2e-08M*	8%
CCC(C)n1cnc2c(c1=O)c1nc3ccccc3nc1n2Cc1ccc2c(c1)OCO2 (stereo not drawn)	7%	-12%	4.5e-08M*	.	4.8e-08M*	-11%
COc1ccc2c(c1OC)C(=O)N(c1cccc(C)c1)C2=O	8%	-8%	.	.	.	-8%
CCOC(=O)c1ccccc1N/C=C1\CCCC1=O	4%	25µM*	4.4e-08M*	>77	1.2e-08M*	-9%
CC(=O)OCC1OC(C#Cc2ccc(Br)cc2)C=CC1OC(C)=O (stereo not drawn)	3%[11.5 µM]	-6%[11.4 µM]	.	.	.	-16%[11.4 µM]
COc1ccc(CCNC(=O)CC2Nc3cc(C)c(C)cc3NC2=O)cc1OC (stereo not drawn)	4%	?	5.2e-08M*	>77	5.1e-08M*	11%
CNC1C(O)[C@@H]2OC(O[C@@H]3C(O)C(O)C(N)C[C@H]3N)C(N)C[C@H]2O[C@H]1O[C@@H]1OC(CO)C(N)C(O)C1O (stereo partly drawn)	1%	-1%	.	.	.	.
Cc1nc(NCC2CCCO2)nc2c1C(=O)CC(C)(C)C2 (stereo not drawn)	-1%	5%	i	>77	i	1%
CC(=O)OCC(=O)[C@@]1(O)CC[C@H]2[C@@H]3CCC4=CC(=O)C=C[C@]4(C)[C@H]3[C@@H](O)C[C@@]21C	.	.	i	.	i	.
FC(F)(F)c1cc(-c2ccco2)nc(NCc2cccnc2)n1	2%	25µM*	9.4e-08M*	.	8.9e-08M*	9%
FC(F)(F)c1ccccc1-c1ccc2ncnc(N3CCOCC3)c2c1	-1%	?	i	.	i	11%
CCc1nc(NCC2CCCO2)c(C#N)c2c1COC(C)(C)C2 (stereo not drawn)	.	.	1.5e-07M*	.	1.7e-07M*	.
Cc1nc2ccccc2c(=O)n1CCCO	5%	-9%	.	.	.	6%
COc1ccc(-c2nn(-c3ccccc3)cc2CO)cc1OC	0%	25µM*	.	.	.	20%[11.4 µM]
